Compound activity as filed in PubChem BioAssay.
Peg3 prom inh = Peg3 promoter activity inhibition; HeLa PEG-Prom luciferase reporter, luminescence, overnight; inhibition, % at 20 µM; hit rate 1.7% among 360,000; AID 588405;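 active = inhibition of at least 50% at 20 µM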
HIF-2a block = blocks HIF-2a reporter activity | 786-0 RCC cells HIF-2a reporter, luciferase luminescence, overnight | inhibition, % at 18.8 µM | hit rate 0.72% among 360,000 | AID 624352;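 active = inhibition of the luminescence signal of 40% or more relative to plate controls, in a single-dose primary screen at 18.75 µM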
KKLEB tox = reduces viability of KKLEB cystic fibrosis airway cells. activity change (cytotoxicity), % at 5 µM. hit rate 0.36% among 360,000. AID 602141. KKLEB CF airway cells viability, ATPlite luminescence, overnight; hits give low values; cells stimulated with P. aeruginosa culture filtrate;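 active = corrected activity change at or below -50% at 5 µM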
TRPM1 prom inh = MITF TRPM1 promoter inhibition in SK-MEL-5 cells. hit rate 0.83% among 330,000. inhibition, % at 12.5 µM. SK-MEL-5 TRPM1 promoter luciferase, 24 h;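 active = mean inhibition across replicates of 60% or more, whatever share of single replicates reaches that level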
CF NFkB block = inhibitors of cystic fibrosis induced NF-kB. KKLEB NF-kB-GFP reporter, PAF-induced, GFP fluorescence overnight. inhibition, % at 5 µM. hit rate 0.86% among 360,000. AID 588850;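 active = at least 50% inhibition at 5 µM, scaled per plate between neutral and stimulator controls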;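 also: PAF is a Pseudomonas aeruginosa culture filtrate used as stimulus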
Shn3 inh set2 = Schnurri-3 reporter inhibition in Clone20 osteoblasts; Clone20 osteoblast Shn3 3'UTR firefly luciferase, 24 h; hit rate 0.52% among 360,000; inhibition, % at 12.5 µM;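 active = mean inhibition of at least 75% with every replicate also reaching 75%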
Numbers stand for hits; i = inactive; ? = inconclusive; nt = not tested or not shown. A selection: hits, their analogues and other compounds. The true share with any hit is near 2.8%.

SMILES | Peg3 prom inh | HIF-2a block | KKLEB tox | TRPM1 prom inh | CF NFkB block | Shn3 inh set2
Cc1ccc(C(=O)OC(C)C(=O)NC2CCCCC2)cc1S(=O)(=O)N1CCCCC1 (stereo not given) | i | i | i | i | i | i
C=C1C(=O)[C@]23C[C@H]1CCC2[C@@]1(C)C(C[C@@H]3O)[C@](C)(C(=O)O)C[C@H](O)[C@@H]1O (stereo not given in full) | i | i | i | nt | i | i
COCCNC(=O)C(c1ccc(C)o1)N(C(=O)C(=O)NC1CCCCC1)c1ccc(F)cc1 (stereo not given) | i | i | i | i | i | i
Cn1c(=N)n(CC(=O)c2ccccc2)c2ccccc21 | i | i | i | nt | i | i
NC(=O)C1=C[C@@H](C2CCCCC2)C[C@@H](OCCCCO)O1 | i | i | i | i | i | i
COc1cc([N+](=O)[O-])ccc1-c1ccc(/C=C2\C(=O)ON=C2c2ccccc2)o1 | 103 | i | i | 90 | 87 | i
Cc1cc(C)cc(NC(=S)NCc2ccc3[nH]c4c(c3c2)CCCC4)c1 | 67 | i | i | i | i | i
Clc1ccc2oc3c(Cl)ncnc3c2c1 | 84.2 | i | i | 77.1 | i | i
O=C(Nc1ccccn1)Nc1ccccc1Cl | i | i | i | i | i | i
Cc1cc(C)c(C)c(OC(=O)c2sc(Cl)nc2C)c1 | 90 | i | i | i | i | i
Cc1ccc2c(C(=O)CN3CCSCC3)c(C)[nH]c2c1 | i | i | i | i | i | i
CCCCN(CC)Cc1c(O)ccc2c3c(c(=O)oc12)CCC3 | i | i | i | i | i | i
Cn1c2c(c(=O)n(C)c1=O)C(C(F)(F)F)(C(F)(F)F)N=C(c1ccccc1Cl)N2 | i | i | i | i | i | i
Cc1[nH]c(=O)[nH]c(=O)c1S(=O)(=O)N1CCCC(C(=O)NCCC2=CCCCC2)C1 (stereo not given) | i | i | i | i | i | i
O=C(CO)c1c[nH]c2ccccc12 | 107 | i | i | nt | i | i
CN(C)CCNc1ncnc2oc(-c3ccccc3)c(-c3ccccc3)c12 | 71 | i | i | i | i | i
CCOC(=O)c1cc2c(=Cc3ccc(N(C)C)cc3)c3ccccc3n2[n+]1C | i | i | i | 86 | i | ?
COc1ccc(-n2c(C)cc(C(=O)CCl)c2C)cc1 | 101 | 40 | i | 95 | i | i
Cc1noc(C)c1COC(=O)c1csc2c1CCC(C)C2 (stereo not given) | i | i | i | i | i | i
NC(CCc1ccccc1)c1csc(NC(=O)NCC2CCCCC2)n1 (stereo not given) | 98 | i | i | nt | i | i
O=C(O)C1(c2ccccc2)CCN(S(=O)(=O)c2cccc(Cl)c2)CC1 | i | i | i | i | i | i
Cc1cc(C)c2nc3nc(C)c(C)cc3c(N)c2c1 | 65.6 | i | i | i | i | i
CC(C)C(=O)NC(c1cccs1)c1cc([N+](=O)[O-])c2cccnc2c1O (stereo not given) | 56 | i | i | i | i | i
O=C(NCC1CCOCC1)c1ccc(-c2ccc(F)c(F)c2)c2ccoc12 | i | i | i | nt | i | i
CC(C)(C)NC(=O)C(=O)NNC(=O)c1cccc(F)c1 | i | i | i | i | i | i
SMILES | Peg3 prom inh | HIF-2a block | KKLEB tox | TRPM1 prom inh | CF NFkB block | Shn3 inh set2
CCOC(=O)/C=C/C(=O)OCC(=O)Nc1ccc(OC)c(Cl)c1 | i | i | i | i | i | i
COc1ccc2nc3cc(Cl)ccc3c(Nc3cc(CN4CCCC4)c(O)c(CN4CCCC4)c3)c2n1 | 97 | i | i | nt | i | i
CC(C)N1C/C(=C/c2cccnc2)C(=O)/C(=C/c2cccnc2)C1 | i | i | i | 90 | i | i
CCN(CC)c1ccc2nc3ccccc3[n+](CC)c2c1 | 57 | i | i | 67 | i | i
CCOC(=O)[C@@H]1[C@H]2COc3ccccc3[C@H]2N2C(=O)N(c3ccc(C(F)(F)F)cc3)C(=O)[C@]12C | i | i | i | i | i | i
COc1ccc(-c2oc3ncnc(NCCCN(C)C)c3c2-c2ccc(OC)cc2)cc1 | 104 | i | i | i | i | i
CC(C)=CCC/C(C)=C/CNC(=O)C[C@H]1C[C@H](C(=O)N2CCOCC2)[C@@]2(C)c3[nH]c4cc(CCC(=O)N(C)C)ccc4c3CCN2C1=O | i | i | i | i | i | 89
CCCCN1CCc2c1nc1ccc(Br)cc1c2N | i | i | i | 66.2 | i | i
Cc1ccc(S(=O)(=O)N2CCOCC2)cc1NC(=O)COc1ccc(C(=O)c2ccccc2)cc1 | 61 | i | i | i | i | i
COc1ccc(OC)c(NC(=O)Cc2csc(NC(=O)Nc3ccccc3OC)n2)c1 | 54 | i | i | i | i | i
O=C(COc1ccc([N+](=O)[O-])cc1)NNC(=O)c1cccs1 | i | i | i | i | i | i
CCOc1ccc(C(C(=O)NC(C)(C)C)N(CCOC)C(=O)CCC(=O)Nc2ccccn2)cc1 (stereo not given) | i | i | i | i | i | i
O=C1C(=O)N(Cc2ccccc2)C(=O)N1CCOc1ccccc1 | i | i | i | i | i | i
CC(=O)Nc1cc(-c2ccc(N3CCN(C)CC3)cc2)cn2c(-c3ccc(F)c(Cl)c3)cnc12 | 75.1 | i | i | nt | i | i
c1csc(CNc2ncnc3sccc23)c1 | i | i | i | i | i | 89.2
COc1cc2c(cc1OC)C(=O)C(Br)CC2 (stereo not given) | 65 | i | i | nt | 70 | i
CCN1CCN(C(=S)c2ccc([N+](=O)[O-])cc2)CC1 | i | i | i | i | i | i
COc1cccc(CC2(CO)CCCN(Cc3ccc(OC)c(C)c3OC)C2)c1 (stereo not given) | i | i | i | i | i | i
O=C(NCc1ccc2c(c1)OCO2)C1CCCN1C(=O)Nc1ccc(Cl)cc1 (stereo not given) | i | i | i | i | i | i
CN(CC(=O)Nc1ccc(F)c(F)c1F)C(=O)C1CCCC1 | i | i | i | i | i | i
O=C1C(O)=CC(=C(c2ccccc2)c2ccccc2)c2ccccc21 | i | i | i | 61 | i | i
CN(C)CCCN(C(=O)c1ccc2c(c1)OCCO2)c1nc2ccc(Cl)cc2s1 | i | i | i | i | i | i
CCOc1ccc(NC(=O)CC2C(=O)N(c3ccccc3)C(=O)N2CCc2cccs2)cc1 (stereo not given) | i | i | i | i | i | i
Cc1ccc2[nH]c3c(=O)n(CC(=O)Nc4ccccc4N4CCN(C)CC4)ncc3c2c1 | 53 | i | i | i | i | i
COc1ccc(-c2nc3ccccn3c2NCc2ccc3c(c2)OCO3)cc1 | i | i | i | i | i | i
O=CNc1cc(-c2ccccc2)cn2c(-c3ccc(F)c(Cl)c3)cnc12 | i | i | i | nt | i | i
CC[N+]1(C)CCC(O)(c2ccc(OC)cc2)C(C(=O)c2ccc(OC)cc2)C1 (stereo not given) | 103.2 | i | i | i | 50.3 | i
